Bioassay records from PubChem.
Hits are enriched below; roughly 2.6% of the tested compounds scored in any of these assays.
eIF4H inh: human eIF4H binding inhibitors, primary screen, translation initiation inhibitor project, biochemical, uHTS, fluorescence polarization; inhibition, % at 35 µM; 290,000 tested, 0.94% active; eIF4H fluorescence polarization binding assay; Eukaryotic translation initiation factor 4H (Homo sapiens), Q15056;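 also: calls also rest on retests at 20 µM and on dose response follow-up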
PHOSPHO1 inh: PubChem AID 1565 | Phosphoethanolamine/phosphocholine phosphatase (Homo sapiens), Q8TCT1 | recombinant PHOSPHO1, absorbance phosphatase assay | inhibition, % at 13.3 µM | 290,000 tested, 1.1% active; in the data active = inhibition above about 60%
Target sequence (Q8TCT1 whole entry, looked up): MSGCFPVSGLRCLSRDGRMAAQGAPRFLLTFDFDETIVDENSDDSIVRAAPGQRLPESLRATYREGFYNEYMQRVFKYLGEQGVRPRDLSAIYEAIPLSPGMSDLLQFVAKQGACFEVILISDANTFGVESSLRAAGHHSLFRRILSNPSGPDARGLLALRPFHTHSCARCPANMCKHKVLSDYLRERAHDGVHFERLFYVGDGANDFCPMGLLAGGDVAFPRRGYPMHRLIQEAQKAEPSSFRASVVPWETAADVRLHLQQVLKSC
APOBEC3A inh: APOBEC3A ssDNA deaminase inhibitors, primary screen, selectivity assay for APOBEC3G inhibitor project, biochemical, FAM/TAMRA oligo cleavage fluorescence; DNA dC->dU-editing enzyme APOBEC-3A (Homo sapiens), P31941; recombinant A3A, FAM/TAMRA ssDNA deamination fluorescence; inhibition, % at 20 µM; 330,000 tested, 0.41% active;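 active = at least 40% inhibition at 20 µM here, with at most 30% in a related deaminase screen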;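 also: plate controls were A3A with DMSO for no effect and wells lacking A3A enzyme for full effect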
Target sequence (P31941 whole entry, looked up): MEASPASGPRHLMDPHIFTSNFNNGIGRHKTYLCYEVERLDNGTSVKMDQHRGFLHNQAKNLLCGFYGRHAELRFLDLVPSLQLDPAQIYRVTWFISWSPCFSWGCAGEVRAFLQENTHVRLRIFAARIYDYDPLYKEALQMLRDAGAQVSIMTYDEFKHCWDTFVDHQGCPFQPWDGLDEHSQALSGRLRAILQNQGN
PABP1 MLLE inh: inhibitors of PABP1 MLLE–PAM2 peptide binding, primary screen, biochemical, fluorescence polarization, FITC-PAM2, GST-MLLE; Polyadenylate-binding protein 1 (Homo sapiens), P11940; inhibition, % at 20 µM; 360,000 tested, 0.36% active; AID 588489, 2011; in the data active = inhibition above about 35%, passing the limit was not always enough;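 also: plate controls were DMSO wells with GST-MLLE for no effect and wells lacking GST-MLLE protein for full effect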
APOBEC3G inh: APOBEC3G DNA deaminase inhibitors, primary screen, biochemical, fluorescence, single-stranded DNA substrate, uHTS; DNA dC->dU-editing enzyme APOBEC-3G (Homo sapiens), Q9HC16; recombinant A3G, ssDNA deamination FAM/TAMRA fluorescence; inhibition, % at 20 µM; 330,000 tested, 0.28% active; AID 493012, 2011;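 active = inhibition of at least 40% at 20 µM, with no more than 30% in the related APOBEC3A deaminase screen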;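 also: plate controls were DMSO wells with A3G for no effect and wells lacking A3G enzyme for full effect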
PABP polyA inh: PABP poly(A) RNA binding inhibitors, primary screen, biochemical, fluorescence polarization, uHTS; Polyadenylate-binding protein 1 (Homo sapiens), P11940; calls only at 35 µM; 290,000 tested, 1% active; AID 2014, 2009;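 also: calls also rest on retests at 20 µM and on dose response follow-up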
Starred values were filed as active, the others as inactive; i = inactive; ? = inconclusive; nt = no result given; + = active, no number. Unless noted, no rule for the calls is given here.

SMILES	eIF4H inh	PHOSPHO1 inh	APOBEC3A inh	PABP1 MLLE inh	APOBEC3G inh	PABP polyA inh
CCCCn1c(N)c(C(=S)NC(=O)CC(C)(C)C)c(=O)n(C)c1=O	-1	-4	-4	48*	-7	i
Cc1cccc(S(=O)Cc2ccc(C(=O)N3CCN(C(=O)c4ccco4)CC3)o2)c1 (stereo unspecified)	-4	15	-5	1	-5	i
CCOC(=O)c1[nH]c2ccc(Br)cc2c1NC(=O)CCN1CCC(C)CC1	0	15	3	-15	-2	i
O=C(CSc1nc2ccccc2[nH]1)N1CCN(c2ccccc2)CC1	6	25	3	-7	5	i
Cc1cccn2c(=O)c3cc(S(=O)(=O)c4ccccc4)c(=N)n(Cc4ccco4)c3nc12	86	-26	5	9	13	i
CC(C)Nc1ncnc2c1ncn2[C@H]1CN(Cc2cccs2)C[C@@H](CO)O1	nt	nt	nt	3	nt	nt
C=CCSC1=N/C(=C\C=C\c2ccco2)C(=O)S1	96*	70*	98	3	85	+
CCCSCC(=O)Nc1ncc2c(n1)-c1ccccc1CC2	58*	16	8	7	2	+
COc1ccc(CNC(=O)[C@H](C)NC(=O)N2CCn3c2nc2ccccc23)cc1	nt	70*	-4	-15	-4	nt
C=CCNc1sc(C(=O)c2ccccc2)c(N)c1C#N	8	96*	-5	-2	-6	i
C/C(CC(=O)N1CCN(C=O)CC1)=N\NC(=O)c1cc2ccccc2cc1O	102*	3	1	20	3	+
Nc1nnc(SCC(=O)c2ccc3ccccc3c2)s1	38	75*	-3	nt	-1	i
CC(=O)c1cccc(N(CC(=O)Nc2ccccc2C(=O)N2CCCC2)S(C)(=O)=O)c1	-3	-4	-1	6	-7	i
CC(C)CC(=O)Nc1ccc(C(=O)NNC(=S)NC(=O)C2CCCCC2)cc1	15	93*	-5	17	9	i
Cc1ccc(COc2ccsc2-c2n[nH]c(=S)n2C)cc1	0	107*	-2	0	17	i
CCCCCn1c(=O)c(C(=O)c2ccccc2)nc2ccccc21	-14	28	-1	-6	-5	+
COc1ccc(-c2c(-c3ccc(OC)c(F)c3)c3ccccc3n2C)cc1	nt	nt	3	0	-4	nt
CCN1CCN(S(=O)(=O)c2ccc(Cl)c(C(=O)Nc3ccc(OC(F)F)cc3)c2)CC1	-4	-2	-5	-1	-3	i
COc1ccc(Cc2nc3ccc(C(=O)NCc4cccc(C)n4)cc3o2)cc1OC	nt	nt	nt	2	nt	nt
COc1ccc(CCN2C(=O)CC(C(N)=O)SC2=Nc2ccccc2)cc1OC (stereo unspecified)	-1	11	2	9	0	i
O=C(Cc1ccc(Cl)cc1)NNC(=S)NC(=O)c1cccs1	10	-122	-2	6	-2	i
CC(O)Cn1ccccc1=N (stereo unspecified)	83*	-3	-1	1	1	+
CN(C)C=NC1=NN(c2cccc(C(F)(F)F)c2)CC1	3	97*	-2	-25	-8	i
Cc1nc2ccccc2c(=O)n1/N=C/c1c(O)ccc2oc3c(c12)CCCC3	22*	14	-1	-4	-4	+
Cc1cccc(N2CCN(C(=O)CSc3nnnn3C3CC3)CC2)c1C	nt	nt	2	-6	0	nt
SMILES	eIF4H inh	PHOSPHO1 inh	APOBEC3A inh	PABP1 MLLE inh	APOBEC3G inh	PABP polyA inh
COc1ccc(C2CCCN2C(=S)Nc2cccc(Cl)c2C)cc1OC (stereo unspecified)	-6	-13	0	-107	-3	i
CCOC(=O)CSC1=C(C#N)C(c2ccccc2OCC)C(C#N)C(=O)N1 (stereo unspecified)	5	29	-6	-21	-5	i
NNC(=O)COc1cccc2cccnc12	-2	3	-2	-15	-5	i
COc1ccc(C(N)CCc2ccco2)cc1 (stereo unspecified)	50*	21	-3	-35	-6	+
CC(C)NC(=O)c1cc(C2CCCCN2C(=O)c2ccccc2)on1 (stereo unspecified)	nt	nt	nt	25	nt	nt
O=[N+]([O-])c1cccc(C(=S)N2CCN(c3ccccc3F)CC2)c1	12	43	-7	46*	-9	i
CCOc1cc2[nH]c(=S)n(CCOC)c(=O)c2cc1OCC	-5	17	1	-73	-2	i
Cn1ccnc1C1CCCCN1Cc1nc(-c2ccc(Cl)cc2)no1 (stereo unspecified)	-5	-10	-1	-2	-6	i
COc1ccc(-n2c(=O)c3c4c(sc3n3c(=S)[nH]nc23)CCC4)cc1	2	-32	-8	-75	31	i
Cc1cccc2c(N=Nc3ccccc3)c(O)[nH]c12	95*	23	2	-19	-2	+
Cc1ccn2c(=O)nc(SCC(=O)N3CCC(Cc4ccccc4)CC3)nc2c1	nt	nt	2	-10	1	nt
O=c1/c(=C/c2ccco2)sc2n1CN(c1ccccc1)CN=2	-8	19	1	-10	-3	i
O=C(O)c1ccc(-n2c(-c3cc(C4CC4)[nH]n3)n[nH]c2=S)cc1	1	63*	-3	-3	-9	i
O=C1/C(=C/c2cccs2)CCC/C1=C\c1cccs1	72*	43	4	-20	-4	+
CC(C)(C)C(=O)NC(=S)Nc1cccc(C(=O)O)c1	2	40	-1	18	10	i
CCOc1ccccc1CN(Cc1ccco1)S(=O)(=O)c1ccc(-n2cnnn2)c(OC)c1	10	6	nt	8	nt	i
Cn1c(=O)c2c(=O)cc(N)[nH]c2n(C)c1=O	44	20	-3	43*	-3	i
C#CCN(C[C@@H]1[C@@H](OC(=O)NCc2ccccc2)[C@@H](OC(=O)NCc2ccccc2)Cn2c(=O)n(CCCCCC)c(=O)n21)S(=O)(=O)c1ccc(C)cc1	nt	nt	nt	3	nt	nt
O=C(c1cc(COc2cccc3cnccc23)on1)N1CCCC(CCCO)C1 (stereo unspecified)	-8	63*	3	1	-1	i
NS(=O)(=O)c1ccc(CCNC(=O)CCCCCn2c(=S)[nH]c3ccc(Br)cc3c2=O)cc1	0	-148	-6	-88	-13	i
